Holding throughout (assay): NCI-60 one-dose screen, 48 h (100 = growth as untreated, 0 = no growth, -100 = all killed)
Holding throughout (conditions): 10 µM unless noted

In assay [1] the test system is NCI-H23 lung.
Assay [2] has as its system NCI-H226 lung.
Assay [3] concerns NCI-H322M lung.
Assay [4] concerns HOP-62 NSCLC.
In assay [5] the test system is NCI-H460 lung.
Assay [6] deals with NCI-H522 lung.
The subject of assay [7] is A549/ATCC NSCLC.
The subject of assay [8] is 786-0 renal.
Assay [9] relates to COLO 205 colon.
Assay [10] concerns DU-145 prostate.
Assay [11] has as its system K-562 leukemia.
Assay [12] concerns MDA-MB-231 breast.
Assay [13] has as its system SF-268 CNS.
Assay [14] relates to SF-295 CNS.
Assay [15] relates to SF-539 CNS.
In assay [16] the test system is UACC-257 melanoma.
Assay [17] concerns M14 melanoma.
The subject of assay [18] is HCT-15 colon.
The test system of assay [19] is MALME-3M melanoma.
The test system of assay [20] is RXF 393 renal.

About 83,000 compounds went through this panel and 20% of them were active in at least one assay; those are over-represented in the sample as a whole.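 Single-dose data. Exposure time 48 hours. Values below 10 considered active.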 Values without a mark were called inactive. Calls of active or inactive are those of the source.

Take `COc1cc(/C=C/C(=O)Nc2ccc3c(c2)/C(=C\c2cccn2C)C(=O)N3)cc(OC)c1OC`: the growth is 57% in assay [1]; 67.3% in assay [2]; 61.2% in assay [3]; 45.5% in [4]; 55.4% in assay [5]; 5.66% (active) in [6]. Further, the growth in assay [7] is 37.5%; in assay [8], 54.8%; in assay [9], 53.7%; in assay [10], 63%; in assay [11] it was 28.4%; in assay [12] it was 36.5%. Besides, the growth was 69.3% in assay [13]; 38.3% in assay [14]; 56.7% in [15]; 62% in assay [16]; 49.5% in assay [17]; 32.5% in [18].

Turning to `COc1ccc(/C=C(\C#N)c2ccccc2)cc1`, the growth is 95.7% in assay [1]; 89.6% in assay [2]; 97.5% in assay [3]; 99.6% in [4]; 98.9% in assay [5]; 90.1% in assay [6]. In addition, the growth in assay [7] is 81.8%; in assay [8], 102%; in assay [9], 103%; in assay [10], 103%; in [11], 28.8%; in [12], 78.4%. For the same compound, the growth was 95.2% in [13]; 94.7% in [14]; 87.3% in [15]; 85.9% in [16]; 88.7% in [17]; 59.5% in [18].

Turning to `COc1ccc(-c2csc(NC(=O)c3cc(O)c(O)c(O)c3)n2)cc1`, the growth was 78.5% in [1]; 82.3% in assay [2]; 76.9% in [3]; 64.8% in [4]; 53.7% in [5]; -22.9% (active) in assay [6]. Moreover, the growth was 58.6% in [7]; 64.4% in [8]; 91.4% in [9]; 65.2% in assay [10]; 44.8% in [11]; 56% in [12]. For the same compound, the growth was 54.5% in [13]; 73.4% in assay [14]; 62.7% in assay [15]; 87.3% in assay [16]; 63.2% in assay [17]; 30.4% in [18].

Regarding `c1cncc(CNc2ccccc2-c2nnc(Nc3ccc4c(c3)OCO4)o2)c1`, the growth in [1] was 18%; in [2], -14% (active); in assay [3] it was 46.6%; in [4], 27.2%; in assay [5], 9.93% (active); in assay [6] it was 3.02% (active). For the same compound, the growth in [7] was 20%; in assay [8] it was 37%; in assay [9] it was -39.8% (active); in assay [10], 1.3% (active); in assay [19], 32.1%; in assay [12], 16.3%. Further, the growth in [20] is -2.33% (active); in assay [13] it was 33.5%; in assay [14], 5.25% (active); in assay [15] it was 0.107% (active); in assay [16] it was 56.2%; in [17], 9.13% (active). In addition, in [18], the growth was 10.2%.

In the case of `Cc1nc2cc(NC(=O)CN3CCN(CCN4C(=O)c5cccc6cccc(c56)C4=O)CC3)ccc2s1`, the growth is 60.9% in [1]; 48.6% in [2]; 69.3% in assay [3]; 60% in assay [4]; 26.5% in assay [5]; 53.2% in assay [6]. The growth in assay [7] was 37.6%; in assay [8], 51.4%; in assay [9], 47.1%; in assay [10] it was 56.8%; in assay [19], 70.6%; in [12], 72.2%. Also, the growth in assay [20] is 47.8%; in assay [13] it was 46.2%; in assay [14], 48.3%; in [15] it was 59.4%; in assay [16], 76.8%; in [17] it was 89%. Also, in [18], the growth was 45%.

Take `O=C(Nc1nc(-c2ccc(Cl)cc2)cs1)c1cc(O)c(O)c(O)c1`: the growth in assay [1] is 42.2%; in assay [2], 74.9%; in assay [3], 60.8%; in assay [4], 38.6%; in assay [5], 10.2%; in [6] it was -34.9% (active). The growth in [7] is 25.2%; in assay [8] it was 11.5%; in assay [9], 77.6%; in [10], 35.8%; in [11] it was 7.99% (active); in assay [12], 36%. Moreover, the growth in assay [13] is 26.7%; in assay [14], 31.2%; in [15], 5.36% (active); in [16], 42.7%; in [17] it was 23.2%; in assay [18], 18.8%.

Take `CCC1(c2ccccc2)Oc2ccccc2-n2c(C#N)c3ccccc3c2C1=O` (stereo not given): the growth is 97.2% in assay [1]; 110% in assay [2]; 90.3% in assay [3]; 93.6% in [4]; 105% in assay [5]; 77.5% in [6]. For the same compound, the growth was 93.6% in assay [7]; 93.9% in assay [8]; 106% in assay [9]; 114% in assay [10]; 86.7% in [11]; 98.5% in assay [12]. Moreover, the growth in [13] was 101%; in assay [14], 93.3%; in [15], 105%; in assay [16], 90.5%; in assay [17] it was 94.3%; in assay [18], 94%.

Consider `N#Cc1c2ccccc2c2n1-c1ccccc1OC(c1ccccc1)C2=O` (stereo not given), for which the growth is 22.6% in [1]; 21.2% in assay [2]; 81.5% in assay [3]; 32.6% in assay [4]; 31.8% in assay [5]; -43.7% (active) in assay [6]. In addition, the growth in assay [7] was 10.4%; in assay [8] it was 31.7%; in assay [9], 63.9%; in [10], 56.7%; in assay [11], 13%; in [12], 22.3%. Moreover, the growth is 30.1% in [13]; 16.3% in assay [14]; 77.2% in assay [15]; 53.3% in assay [16]; 41.4% in assay [17].

The record behind these values is PubChem BioAssay (NCI).
